Results taken from PubChem BioAssay AID504550 (Sanford-Burnham Center for Chemical Genomics, 2011).
The other results are listed elsewhere or left out. Calls of active or inactive are those of the source.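 Rule for the calls: active = mean activation at 20 µM of at least 40%; inactive = the rest.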

Molecular target: Neurotensin receptor type 1 (Homo sapiens) (UniProt P30989)
Experiment: beta-arrestin-GFP spots via human NTR1 – imaging, U2OS cells, single concentration, confirmation (AID 504550);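 note: 0% = DMSO without peptide and 100% = 100 nM NTR1 peptide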
Conditions: NTR1-U2OS beta-arrestin-GFP translocation imaging; at 20 µM; stronger effect = higher value

Sequence of Neurotensin receptor type 1 (Homo sapiens) (P30989 whole entry, looked up): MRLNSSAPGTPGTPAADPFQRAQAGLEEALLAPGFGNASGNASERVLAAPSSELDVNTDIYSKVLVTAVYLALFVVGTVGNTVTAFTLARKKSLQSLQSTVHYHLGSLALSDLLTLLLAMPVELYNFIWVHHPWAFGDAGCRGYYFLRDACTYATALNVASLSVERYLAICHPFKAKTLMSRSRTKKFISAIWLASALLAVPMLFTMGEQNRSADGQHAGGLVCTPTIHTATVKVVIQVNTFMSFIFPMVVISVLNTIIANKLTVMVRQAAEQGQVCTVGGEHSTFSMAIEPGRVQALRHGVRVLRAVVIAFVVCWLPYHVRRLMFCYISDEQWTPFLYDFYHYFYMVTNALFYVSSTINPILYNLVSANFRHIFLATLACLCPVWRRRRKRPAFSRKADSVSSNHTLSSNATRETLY

SMILES | activation
O=C(N/N=C/c1ccc(OC(=O)c2ccccc2Cl)cc1)c1ccc(O)cc1 | 50.1% (active)
O=C(/C=C/c1ccc(Cl)c([N+](=O)[O-])c1)c1cccnc1 | 49.5% (active)
CC(C)(C)OC(=O)N1CCC(NC(=O)c2[nH]cnc2C(=O)N[C@@H](Cc2ccccc2)C(=O)OCc2ccccc2)CC1 | 51.5% (active)
O=C(N/N=C/c1c(Cl)[nH]c2ccccc12)c1sc2ccccc2c1Cl | 21.7% (inactive)
CC(C)Cn1c(N)c(C(=O)NCc2cccs2)c2nc3ccccc3nc21 | 21% (inactive)
Nc1nc(Nc2ccccc2F)nc(NC2CCCCC2)c1[N+](=O)[O-] | 13.2% (inactive)
OC(CN=c1sc2ccccc2n1CC(O)COc1ccccc1)COc1ccccc1 (stereo not given) | 18.2% (inactive)
CCCCNc1c(-c2cccc(Sc3ccc(OC)cc3)c2)nc2ccccn12 | 68.2% (active)
Cc1ccc(NC(=O)COc2coc(CN3CCc4ccccc4C3)cc2=O)cc1Cl | -2.38% (inactive)
CC(C)Oc1c(Br)cc(Br)cc1/C=N/NC(N)=S | 26.4% (inactive)
CCOC(=O)CSC1=C(C#N)C(c2ccco2)C(C(=O)OCc2ccccc2)=C(C)N1 (stereo not given) | 7.17% (inactive)
COc1cccc(/C=N/Nc2cc(C)nc(-c3ccccc3O)n2)c1O | 36.7% (inactive)
CCCCCCCCCCOC(=O)Cn1c(COc2cccc(OC)c2)[n+](C)c2ccccc21 | 71.8% (active)
Cc1cccc(-c2nc(Nc3ccc(O)cc3)c3ccccc3n2)c1 | 31.3% (inactive)
Cc1cccc(-n2c(SCC(N)=O)nc3c(c2=O)C2(CCCCC2)Cc2ccccc2-3)c1 | 22.7% (inactive)
O=C(/C(=C/c1cccc(Cl)c1)c1nc2ccccc2[nH]1)c1ccccc1 | 62.5% (active)
CN1/C(=C\C(=O)c2oc3ccccc3c2N)C(C)(C)c2ccccc21 | 15% (inactive)
O=c1oc2ccccc2cc1-c1csc(Nc2ccc(O)cc2)n1 | 10.5% (inactive)
CC(C)c1ccccc1OCC(O)CN(CC(O)COc1cccc2ccccc12)C(C)C (stereo not given) | 15.3% (inactive)
COc1ccc(C(C[N+](=O)[O-])n2nc(C)cc2C)cc1 (stereo not given) | 52.4% (active)
